PubChem BioAssay AID624351 (Southern Research Specialized Biocontainment Screening …, 2012)
The campaign covered roughly 2,400 compounds. About 1,400 (58%) were called active.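 Rule for the calls: active = inhibition of 30% or more at any tested dose; inconclusive = primary hits over the limit that were never retested; inactive = the rest.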 The set was probably picked from earlier hits. The list shows a part of the results.

experiment: ADP Hunter readout inhibition without MgcRacGAP – biochemical, coupled enzyme counter-screen, artefact control for MgcRacGAP inhibitor project, dose response (AID 624351); conditions: fluorescence, no MgcRacGAP; series mostly up to 80 µM;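 note: signal is the ADP detection kit reading of free GDP without any GAP enzyme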;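 for inhibition: 0% = median positive control wells and 100% = median negative control wells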

Row | Structure (SMILES) | IC50 | inhibition
1 | CC1CC(C)CN(CC(=O)NC(c2ccccc2)c2ccccc2)C1 (configuration not stated) | inactive | –
2 | CCOc1cc(/C=C2\SC(N)=NC2=O)ccc1O | 55.5 µM (active) | –
3 | C(=N\Nc1nc2ccccc2[nH]1)/c1c[nH]c2ccccc12 | 37.6 µM (active) | –
4 | COc1ccc(NC(=O)/C(Cl)=C(/Cl)S(=O)Cc2ccc(Cl)cc2)cn1 (configuration not stated) | inactive | –
5 | COc1ccc(NC(=O)c2cccc(-c3ccc(O)cc3)c2)cn1 | 41.2 µM (active) | –
6 | COc1cc(/C=N/NC(=O)c2nc(C)cc(C)n2)ccc1O | 37.3 µM (active) | –
7 | CN(C)c1ccc(C=Cc2cnccn2)cc1 | 53 µM (active) | –
8 | O=c1cc(-c2ccc(O)c(O)c2)oc2cc(O)c([C@@H]3O[C@H](CO)[C@@H](O)[C@H](O)[C@H]3O)c(O)c12 | 59 µM (active) | –
9 | COc1ccc(CN2CCC(N3CC(C)OC(C)C3)CC2)c(OC)c1OC (configuration not stated) | inactive | –
10 | CC1C(=O)NN=C1C(=O)N/N=C\c1ccc(O)cc1O (configuration not stated) | 37.7 µM (active) | –
11 | COc1cccc(Nc2nc(-c3ccc(O)cc3)cs2)c1 | 63.7 µM (active) | –
12 | O=C(Nc1ccc(O)cc1)C1CC=CCC1 (configuration not stated) | 64.6 µM (active) | –
13 | COc1cc(-c2nc3ccc(C)cn3c2Nc2ccc3c(c2)OCCO3)ccc1O | 34.4 µM (active) | –
14 | COc1cc(/C=N/NC(=O)c2cn(-c3cccc(C)n3)cn2)ccc1O | 37.3 µM (active) | –
15 | COc1cc(/C=N/NC(=O)c2ccccc2)ccc1O | 29.6 µM (active) | –
16 | O=C(CC(=O)Nc1ccc(Cl)c(Cl)c1)N/N=C/c1ccc(O)cc1 | 66.8 µM (active) | –
17 | COc1c(-c2ccc(O)c(O)c2)oc2cc(O)cc(O)c2c1=O | 34 µM (active) | –
18 | Oc1ccc(-c2cn3c(n2)SCC3)cc1 | 19.5 µM (active) | –
19 | CCN(CC)c1ccc(NC(=O)c2ccc(Br)o2)cc1 | 29.2 µM (active) | –
20 | COc1ccccc1-c1cn[nH]c1-c1ccc(O)cc1O | 51.4 µM (active) | –
21 | O=c1c(-c2ccccc2)c[nH]n1-c1cccc([N+](=O)[O-])c1 | 41.6 µM (active) | –
22 | Cc1cc(Cl)cc2sc(=S)[nH]c12 | 81.5 µM (active) | –
23 | CCOc1cc(/C=N/NC(=O)CCn2nc(C)cc2C)ccc1O | 58.5 µM (active) | –
24 | COc1cc(CNCCNC(=O)c2nonc2N)ccc1OCc1ccc(Cl)cc1 | inactive | –
25 | Cc1cc(-c2n[nH]c(=S)n2/N=C/c2cccs2)n[nH]1 | 78.7 µM (active) | –
26 | COc1cc(CN2CCC(C(=O)N3CCN(c4ccccc4F)CC3)CC2)ccc1O | inactive | –

Row | Structure (SMILES) | IC50 | inhibition
27 | Oc1ccc(N2CCN(c3ccnc4cc(Cl)ccc34)CC2)cc1 | 53.3 µM (active) | –
28 | CC1(C)CNc2cc(N)ccc2S1 | 26.6 µM (active) | –
29 | Cc1cc(=O)[nH]c(N/N=C/c2ccc(O)c(O)c2)n1 | 20.9 µM (active) | –
30 | COc1cc(/C=C2\SC(N3CCC(C)CC3)=NC2=O)ccc1O | 19.1 µM (active) | –
31 | Nc1ccc(OCc2ccco2)cc1 | 58.6 µM (active) | –
32 | O=C(CNC(=O)c1ccccc1Br)N/N=C/c1ccc(O)cc1 | 54.3 µM (active) | –
33 | COc1cc(NCCC(=O)c2cccs2)c(OC)cc1Cl | 58.1 µM (active) | –
34 | CCOc1ccc(N(CCCCO)C(=S)NC(=O)c2ccc(C)c(Br)c2)cc1 | inactive | –
35 | C#CCOCCOCCOCCNc1nc(N2CCN(C(=O)[C@H](CCCCN)n3cc(CN)nn3)CC2)nc(N2CCN(C(=O)[C@H](CCC(=O)O)n3cc([C@@H](N)CCCCN)nn3)CC2)n1 | inactive | –
36 | CC(=O)N1CCN(CC(O)COc2ccc(Br)cc2)CC1 (configuration not stated) | inactive | –
37 | COc1ccc(S(=O)(=O)N2CCC(N3CCN(Cc4ccccc4)CC3)CC2)cc1 | inactive | –
38 | CN=c1scc(C)n1/N=C/c1cc(Br)c(O)c(Br)c1 | 69.6 µM (active) | –
39 | Cc1nc2ccccc2n2c(O)c(CC(=O)O)cc12 | 33 µM (active) | –
40 | Nc1ccc(N2CCN(C(=O)c3cccs3)CC2)cc1 | 22.1 µM (active) | –
41 | CN(C)S(=O)(=O)c1cc(NC(=O)CNCCN2CCOCC2)ccc1Cl | inactive | –
42 | Clc1ccc(CNc2ccc(N3CCN(Cc4ccccc4)CC3)cc2)cc1 | 30.3 µM (active) | –
43 | Oc1ccc(-c2csc(NCc3ccco3)n2)cc1 | 24 µM (active) | –
44 | COc1cc(C2NC(=O)C(C#N)=C(Nc3cccc(C)c3)S2)ccc1O (configuration not stated) | inactive | –
45 | Cc1ccc(OCCCN2CCCC2)c(C)c1 | inactive | –
46 | Nc1ccc2[nH]c(=S)[nH]c2c1 | 21 µM (active) | –
47 | C/C(=C\C(=O)c1ccccc1)Nc1ccc(O)cc1 | 19.2 µM (active) | –
48 | CCOc1cc(-c2cc(-c3ccccc3)nc(N)c2C#N)ccc1O | inactive | –
49 | COc1ccccc1CNCC(=O)NCc1ccc(C)cc1 | inactive | –
50 | COc1cc(/C=N/Nc2nc(N3CCCC3)nc(N3CCCC3)n2)ccc1O | 79.1 µM (active) | –
51 | Cc1ccccc1SCC(=O)OCC(=O)Nc1ccc(N(C)C)cc1 | 81.6 µM (active) | –
52 | Cc1ccsc1/C=N/Nc1nc2ccccc2[nH]1 | 26 µM (active) | –

Row | Structure (SMILES) | IC50 | inhibition
53 | CCOc1cc(/C=N\NC(=O)CC(=O)NCCc2ccccc2)ccc1O | 46 µM (active) | –
54 | CCOc1cccc2cc(C(=O)Oc3ccc(OC)cc3)c(=O)oc12 | inactive | –
55 | COc1cc(/C=C2\Oc3cc(O)ccc3C2=O)ccc1O | 33.9 µM (active) | –
56 | COc1cc(C2NC(=O)C(C#N)=C(S)N2c2ccc(C)cc2)ccc1OC(C)C (configuration not stated) | inactive | –
57 | CC(C(=O)NC1CCCCC1)N1CCN(C)CC1 (configuration not stated) | inactive | –
58 | COc1cc(/C=N/NC(=O)C(=O)Nc2ccccn2)ccc1O | 27.8 µM (active) | –
59 | COc1cc(/C=N/Nc2nc(C)cc(C)n2)ccc1O | 60.7 µM (active) | –
60 | Cc1ccc(S(=O)(=O)Nc2nsc(N)n2)cc1 | inactive | –
61 | COc1cc(OC)c(C2Nc3cccc4cccc(c34)N2)c(OC)c1 | – | -13.7% [at 5 µM] (inactive)
62 | COC(=O)c1[nH]c2ccccc2c1NC(=O)Oc1ccccc1 | 15.6 µM (active) | –
63 | O=C1/C(=C\c2ccc(O)cc2)SC(=S)N1/N=C/c1ccc(O)cc1 | 72.7 µM (active) | –
64 | c1ccc2c(c1)c1c(c3ccccc32)CN2CCCC2C1 (configuration not stated) | – | -11.7% [at 10 µM] (inactive)
65 | COc1ccc(N2CCN(CC(O)COC(c3ccc(F)cc3)c3ccc(F)cc3)CC2)cc1 (configuration not stated) | inactive | –
66 | COc1ccc(C2NC(c3ccc(OC)cc3OC)C(C)C(=O)C2C)c(OC)c1 (configuration not stated) | inactive | –
67 | COc1cc(/C=N\NC(=O)C2CC3C=CC2C3)ccc1O (configuration not stated) | 23.9 µM (active) | –
68 | O=C1c2c([N+](=O)[O-])cc([N+](=O)[O-])cc2S(=O)N1Cc1ccccc1 (configuration not stated) | inactive | –
69 | O=C(CNCc1ccccn1)N1CCc2ccccc2C1 | inactive | –
70 | COc1cc(/C=C/C(=O)OC(C)C(=O)Nc2c(C)n(C)n(-c3ccccc3)c2=O)ccc1O (configuration not stated) | 45.4 µM (active) | –
71 | CCOc1cc(-c2cc(-c3ccc(N)cc3)nc(N)c2C#N)ccc1O | inactive | –
72 | COC(=O)C1C(O)=C(C=Nc2ccc(N)cc2)C(=O)CC1(C)C (configuration not stated) | 57.5 µM (active) | –
73 | Nc1ccccc1Sc1ccc(C(=O)c2ccccc2C(=O)O)cc1[N+](=O)[O-] | inactive | –
74 | COc1ccc(CN2CCN(CCCCOc3ccc(Cl)cc3)CC2)c(OC)c1OC | inactive | –
75 | COc1ccc(Cc2nnc(NC(=O)Cc3cccs3)s2)cc1 | inactive | –
76 | CCOc1c(C=C(C#N)C#N)c2ccccc2n1CC | inactive | –
77 | O=c1oc2ccccc2c2c1C(c1ccc(Cl)cc1)Nc1ccc3ccccc3c1-2 (configuration not stated) | inactive | –
78 | Clc1cc(Cl)c(OCCCCn2cncn2)c(Cl)c1 | inactive | –

Row | Structure (SMILES) | IC50 | inhibition
79 | O=C1C=CC(=O)c2c(O)c(N3CCN(CCOCCO)CC3)c(Br)c(O)c21 | inactive | –
80 | CN(C)c1cc(NC(=O)CN2CCCC2)c2ccccc2n1 | inactive | –
81 | COc1ccc2c(c1)-c1nc(/N=C/c3c(O)ccc4ccccc34)sc1CC2 | 62.7 µM (active) | –
82 | Nc1cc(Br)c(N)c(Br)c1 | 10.6 µM (active) | –
83 | NC(N)=N/N=C/c1ccc(Cl)cc1Cl | inactive | –
84 | CCOc1cc(N2CCOCC2)c(OCC)cc1NCC(=O)N1CCN(Cc2ccccc2)CC1 | inactive | –
85 | COc1cc(/C=N/Nc2ccc(C(=O)O)cc2)ccc1O | 36.1 µM (active) | –
86 | CN1C(=O)/C(=C/C=C2\SCCN2C)N(C)C1=S | 26.6 µM (active) | –
87 | Cn1c(=O)c2ccccc2n2c(=S)[nH]nc12 | 13.2 µM (active) | –
88 | COc1cc(/C=N/n2c(C3CCCCC3)n[nH]c2=S)ccc1O | 51.8 µM (active) | –
89 | CCOC(=O)/C(C#N)=C\c1ccc(O)c(OC)c1 | 52.1 µM (active) | –
90 | CN1C(=O)/C(=C/C=C2/CCCN2C)N(C)C1=S | 24.6 µM (active) | –
91 | COc1cc(/C=N/NC(=O)CC(=O)NC2CCCCC2)ccc1O | 55.1 µM (active) | –
92 | COc1ccc(NC2CCCN(C(=O)c3ccc(C)c(N4CCNC4=O)c3)C2)cc1 (configuration not stated) | inactive | –
93 | Cc1cc(-c2ccccc2)nc(N/N=C/c2ccc(O)cc2O)n1 | 61.3 µM (active) | –
94 | CCOc1ccc2nc(NC(=O)CS(=O)(=O)c3ccccc3)sc2c1 | inactive | –
95 | CCC1=NN2C(=N)/C(=C\c3ccc(SCc4ccco4)o3)C(=O)N=C2S1 | inactive | –
96 | COc1cc(/C=N/n2c(-c3cc(C)[nH]n3)n[nH]c2=S)cc(OC)c1O | 55.6 µM (active) | –
97 | COc1ccc2c(c1)-c1c(ssc1=S)C(C)(C)N2 | 33.6 µM (active) | –
98 | Cc1cc2[nH]c3c(c[n+](C)c4ccccc34)c2cc1C | inactive | –
99 | COc1ccc(Oc2c(-c3ccc(O)cc3O)n[nH]c2C)cc1 | 49.1 µM (active) | –
100 | Oc1ccc(C2=Nn3c(nnc3-c3ccco3)SC2)cc1O | 14.2 µM (active) | –
101 | CN1/C(=N\O)c2cccc3cccc1c23 | 54 µM (active) | –
102 | O=C(c1ccc(F)cc1)N1CCN(C2CCCCC2)CC1 | inactive | –
